The sample as a whole holds a higher share of the strongest signals than the screen did.
How the values were obtained:
Experiment in all cases: glycan array binding signal (z-score within array); higher = stronger binding
Settings in all cases: glycan notation: IUPAC condensed, linker removed
[1] = target: Fuc(a1-2)Gal(b1-3)GalNAc(a1-3)[Fuc(a1-2)]Gal(b1-4)Glc
In short: (§1)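 From the Consortium for Functional Glycomics database, 3228 arrays were curated, keeping only those whose protein sequence was available. Binding is given as a within-array Z-score averaged across arrays sharing a protein sequence and across linkers. Negative Z-scores can be read as non-binding.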

[2] = target: Fuc(a1-2)Gal(b1-4)GlcNAc(b1-3)[Fuc(a1-3)[Gal(b1-4)]GlcNAc(b1-6)]Gal(b1-4)Glc
In short: as §1

[3] = target: Fuc(a1-2)Gal(b1-4)[Fuc(a1-3)]GlcNAc(b1-3)[Neu5Ac(a2-6)Gal(b1-4)GlcNAc(b1-6)]Gal(b1-4)Glc
In short: as §1

[4] = target: Fuc(a1-2)[Gal(a1-3)]Gal(b1-3)GlcNAc
In short: as §1

[5] = target: Fuc(a1-2)[Gal(a1-3)]Gal(b1-4)GlcNAc(b1-6)GalNAc
In short: as §1

[6] = target: Fuc(a1-2)[GalNAc(a1-3)]Gal(b1-3)GalNAc(b1-3)Gal(a1-4)Gal(b1-4)Glc
In short: as §1

[7] = target: Gal(a1-3)Gal(b1-4)GlcNAc(b1-2)Man
In short: as §1

[8] = target: Gal(b1-3)GlcNAc(b1-3)Gal(b1-4)GlcNAc
In short: as §1

[9] = target: Gal(b1-4)GlcNAc(b1-3)Gal(b1-3)GalNAc
In short: as §1

[10] = target: Gal(b1-4)GlcNAc(b1-3)Gal(b1-4)GlcNAc(b1-3)Gal(b1-4)GlcNAc(b1-2)Man(a1-3)[Gal(b1-4)GlcNAc(b1-3)Gal(b1-4)GlcNAc(b1-3)Gal(b1-4)GlcNAc(b1-2)Man(a1-6)]Man(b1-4)GlcNAc(b1-4)[Fuc(a1-6)]GlcNAc
In short: as §1

[11] = target: Gal(b1-4)GlcNAc(b1-3)Gal(b1-4)GlcNAc(b1-3)Gal(b1-4)GlcNAc(b1-2)[Gal(b1-4)GlcNAc(b1-3)Gal(b1-4)GlcNAc(b1-3)Gal(b1-4)GlcNAc(b1-6)]Man(a1-6)[Gal(b1-4)GlcNAc(b1-3)Gal(b1-4)GlcNAc(b1-3)Gal(b1-4)GlcNAc(b1-2)Man(a1-3)]Man(b1-4)GlcNAc(b1-4)[Fuc(a1-6)]GlcNAc
In short: as §1

[12] = target: Gal(b1-4)GlcNAc(b1-3)Gal(b1-4)GlcNAc(b1-3)Gal(b1-4)GlcNAc(b1-3)Gal(b1-4)GlcNAc(b1-2)Man(a1-3)[Gal(b1-4)GlcNAc(b1-3)Gal(b1-4)GlcNAc(b1-3)Gal(b1-4)GlcNAc(b1-3)Gal(b1-4)GlcNAc(b1-2)Man(a1-6)]Man(b1-4)GlcNAc(b1-4)GlcNAc
In short: as §1

[13] = target: Gal(b1-4)GlcNAc(b1-3)Gal(b1-4)GlcNAc(b1-3)Gal(b1-4)GlcNAc(b1-3)Gal(b1-4)GlcNAc(b1-2)Man(a1-3)[Gal(b1-4)GlcNAc(b1-3)Gal(b1-4)GlcNAc(b1-3)Gal(b1-4)GlcNAc(b1-3)Gal(b1-4)GlcNAc(b1-2)Man(a1-6)]Man(b1-4)GlcNAc(b1-4)[Fuc(a1-6)]GlcNAc
In short: as §1

[14] = target: Gal(b1-4)GlcNAc(b1-3)Gal(b1-4)GlcNAc(b1-3)Gal(b1-4)GlcNAc(b1-3)Gal(b1-4)GlcNAc(b1-2)[Gal(b1-4)GlcNAc(b1-3)Gal(b1-4)GlcNAc(b1-3)Gal(b1-4)GlcNAc(b1-3)Gal(b1-4)GlcNAc(b1-6)]Man(a1-6)[Gal(b1-4)GlcNAc(b1-3)Gal(b1-4)GlcNAc(b1-3)Gal(b1-4)GlcNAc(b1-3)Gal(b1-4)GlcNAc(b1-2)Man(a1-3)]Man(b1-4)GlcNAc(b1-4)[Fuc(a1-6)]GlcNAc
In short: as §1

[15] = target: Gal(b1-4)GlcNAc(b1-3)Gal(b1-4)GlcNAc(b1-3)Gal(b1-4)GlcNAc(b1-3)Gal(b1-4)GlcNAc(b1-3)Gal(b1-4)GlcNAc(b1-2)Man(a1-3)[Gal(b1-4)GlcNAc(b1-3)Gal(b1-4)GlcNAc(b1-3)Gal(b1-4)GlcNAc(b1-3)Gal(b1-4)GlcNAc(b1-3)Gal(b1-4)GlcNAc(b1-2)Man(a1-6)]Man(b1-4)GlcNAc(b1-4)GlcNAc
In short: as §1

[16] = target: Gal(b1-4)GlcNAc(b1-3)Gal(b1-4)GlcNAc(b1-3)Gal(b1-4)GlcNAc(b1-3)Gal(b1-4)GlcNAc(b1-3)Gal(b1-4)GlcNAc(b1-2)Man(a1-3)[Gal(b1-4)GlcNAc(b1-3)Gal(b1-4)GlcNAc(b1-3)Gal(b1-4)GlcNAc(b1-3)Gal(b1-4)GlcNAc(b1-3)Gal(b1-4)GlcNAc(b1-2)Man(a1-6)]Man(b1-4)GlcNAc(b1-4)[Fuc(a1-6)]GlcNAc
In short: as §1

[17] = target: Gal(b1-4)GlcNAc(b1-3)Gal(b1-4)GlcNAc(b1-3)Gal(b1-4)GlcNAc(b1-3)Gal(b1-4)GlcNAc(b1-3)Gal(b1-4)GlcNAc(b1-2)[Gal(b1-4)GlcNAc(b1-3)Gal(b1-4)GlcNAc(b1-3)Gal(b1-4)GlcNAc(b1-3)Gal(b1-4)GlcNAc(b1-3)Gal(b1-4)GlcNAc(b1-6)]Man(a1-6)[Gal(b1-4)GlcNAc(b1-3)Gal(b1-4)GlcNAc(b1-3)Gal(b1-4)GlcNAc(b1-3)Gal(b1-4)GlcNAc(b1-3)Gal(b1-4)GlcNAc(b1-2)Man(a1-3)]Man(b1-4)GlcNAc(b1-4)[Fuc(a1-6)]GlcNAc
In short: as §1

[18] = target: Gal(b1-4)GlcNAc(b1-3)Gal(b1-4)GlcNAc(b1-3)Gal(b1-4)GlcNAc(b1-3)Gal(b1-4)GlcNAc(b1-3)Gal(b1-4)GlcNAc(b1-3)Gal(b1-4)GlcNAc(b1-2)Man(a1-3)[Gal(b1-4)GlcNAc(b1-3)Gal(b1-4)GlcNAc(b1-3)Gal(b1-4)GlcNAc(b1-3)Gal(b1-4)GlcNAc(b1-3)Gal(b1-4)GlcNAc(b1-3)Gal(b1-4)GlcNAc(b1-2)Man(a1-6)]Man(b1-4)GlcNAc(b1-4)GlcNAc
In short: as §1

[19] = target: Gal(b1-4)GlcNAc(b1-3)Gal(b1-4)GlcNAc(b1-3)[Gal(b1-4)GlcNAc(b1-3)Gal(b1-4)GlcNAc(b1-6)]GalNAc
In short: as §1

Gal3S(b1-4)Glc = target: Gal3S(b1-4)Glc
In short: as §1

B1: LSL-150 (Laetiporus sulphureus), Q7Z8V1 (protein)
chain: MTDIYIPPEGLYFRLLGFASRQVIFARNSPSPDVGLSPVNDQATDQYFSLIYGTGEHAGLYAIKSKATGKVLFSRRPAEPYVGQIDGDGRYPDNWFKIEPGKTYLSKYFRLVQPSTGTALVSRTHLQPYFWNHPQTEVFDDQYFTFLFEDHHHHHH
[1]
  glycan array binding signal (z-score): -0.208
[2]
  glycan array binding signal (z-score): -0.2
[3]
  glycan array binding signal (z-score): -0.204
[4]
  glycan array binding signal (z-score): -0.206
[5]
  glycan array binding signal (z-score): -0.207
[6]
  glycan array binding signal (z-score): -0.209
[7]
  glycan array binding signal (z-score): -0.208
[8]
  glycan array binding signal (z-score): -0.124
[9]
  glycan array binding signal (z-score): -0.205
[10]
  glycan array binding signal (z-score): 5.23
[11]
  glycan array binding signal (z-score): 5.29
[12]
  glycan array binding signal (z-score): 5.88
[13]
  glycan array binding signal (z-score): 6.24
[14]
  glycan array binding signal (z-score): 6.23
[15]
  glycan array binding signal (z-score): 5.44
[16]
  glycan array binding signal (z-score): 6.16
[17]
  glycan array binding signal (z-score): 6.2
[18]
  glycan array binding signal (z-score): 5.13
[19]
  glycan array binding signal (z-score): 0.034
Gal3S(b1-4)Glc
  glycan array binding signal (z-score): -0.196

— the supplement of paper PMC8728848
